Among all 300,000 compounds or so, about 37,000 (12%) were called active. No stated cut-off is given here; in the data, active means max response mostly above about 13% (no sharp cut-off); inactive means mostly below about 14%. This excerpt belongs to a sample that is enriched for actives.
Test: Cycloheximide Counterscreen for Small Molecule Inhibitors of Shiga Toxin; further: read at 38.3 µM for the half of the compounds with a filed dose; 0% is about no effect
Conditions: cell reporter, cycloheximide protein synthesis inhibition counterscreen; active compounds read high

Compound	max response
Fc1ccc2[nH]c3c(N4CCN(Cc5ccc6c(c5)OCO6)CC4)ncnc3c2c1	-4.86% (inactive)
Cc1cccc(Cn2cnc3c(N)c(C)c(C)cc32)c1	-6.87% (inactive)
O=C(Nc1nnc(-c2ccccc2F)s1)c1ccccc1F	17.9% (active)
COc1cccc(N2CCN(c3ccc4nnc(CCC(=O)N5CCN(C)CC5)n4n3)CC2)c1	-3.61% (inactive)
O=C(NCc1ccccc1)C(c1cccnc1)N(C(=O)c1csnn1)c1ccc(F)cc1 (centres undefined)	-4.58% (inactive)
CCOC(=O)CSc1nnc(-c2ccc([N+](=O)[O-])cc2)o1	-0.444% (inactive)
O=[N+]([O-])/C=C/c1ccc2c(ccn2Cc2ccccc2)c1	-1.88% (inactive)
CCCC(C(=O)NC1CCCC1)N(C(=O)Cn1nnc(-c2ccc(C)o2)n1)c1cccc(O)c1 (centres undefined)	-3.39% (inactive)
O=S(=O)(NC1CC2CCC1C2)c1ccc(Cl)cc1 (centres undefined)	-1.85% (inactive)
Nc1ccc(C(=O)NCc2ccccc2)cc1	-1.11% (inactive)
NS(=O)(=O)c1ccc(-c2ccc(/C=C3\SC(=O)NC3=O)o2)cc1	-2.44% (inactive)
CSc1ncc(C(=O)Nc2ccc(C)cc2C)c(C)n1	2.97% (inactive)
Cc1cc(NC(=O)CCN2CCN(Cc3ccccc3)CC2)ccc1Br	-0.903% (inactive)
Cc1ccccc1OCCOc1ccc([N+](=O)[O-])cc1/C=N/n1cnnc1	-2.75% (inactive)
O=C1/C(=C\c2cccnc2)CN(Cc2ccccc2)C/C1=C\c1cccnc1	7.45% (inactive)
CCc1c(C)c2ccc(OC3CCCCC3=O)cc2oc1=O (centres undefined)	16.5% (active)
Cc1ccc(-c2ccc(/C=C(\C#N)C(N)=S)o2)c([N+](=O)[O-])c1	16% (active)
CNC(=O)NCCN1CCCC1=O	-5.85% (inactive)
COc1ccc(C/C(C)=N/NC(=O)c2cc(C)oc2C)cc1	26.5% (active)
CCC1OC(c2ccc([N+](=O)[O-])cc2)=Nc2ccccc21 (centres undefined)	-5.5% (inactive)
Cc1c(C)c2c(OCC(=O)NCCCO)cc3c(c2oc1=O)CCC(C)(C)O3	0.89% (inactive)
O=C(c1cc2ccccc2o1)N1CCN(c2cccc(C(F)(F)F)c2)CC1	-3.72% (inactive)
O=c1c2ccccc2[nH]c(=S)n1CCN1CCC(=C(c2ccc(F)cc2)c2ccc(F)cc2)CC1	-1.14% (inactive)
COc1cc(CN2CCCN(C)CC2)c([N+](=O)[O-])cc1OC	-2.2% (inactive)

Compound	max response
CCC/C(=N\O)c1c[nH]c2ccccc12	13.5% (inactive)
COc1ccccc1NC(=O)CCC(=O)N1CC(C)Oc2ccc(C)cc21 (centres undefined)	-2.59% (inactive)
COc1cccc(/C=C/c2ccc3ccccc3n2)c1OC(C)=O	28.2% (active)
CCn1c(Cc2cccs2)nnc1SCC(=O)c1ccc(C)cc1	35.4% (active)
O=C(Nc1ccccc1C(=O)Nc1ccncc1)c1ccc([N+](=O)[O-])cc1	-2.91% (inactive)
Cc1cc(C)cc(OCC(=O)NNC(=O)c2cc3ccccc3oc2=O)c1	24.7% (active)
Nc1c(C(=O)NCc2ccccc2)sc2nc3c(cc12)C(=O)CCC3	8.86% (inactive)
COCc1c(C(=O)N/N=C/C2CC=CCC2)nnn1-c1nonc1N (centres undefined)	1.58% (inactive)
COc1cccc(-c2nn(-c3ccccc3)cc2/C=C(\C#N)C(=O)NCCCn2ccnc2)c1	10.5% (inactive)
Cc1cc2cc(CNC(=O)c3cccs3)ccc2[nH]1	24.1% (active)
CCCCOc1ccc(C(=O)NCc2ccco2)cc1	27.4% (active)
O=C1Nc2cc(Cl)c(Cl)cc2N(O)N1c1cc(Cl)cc(Cl)c1	-2.32% (inactive)
COc1ccc(/C=C/c2c(-c3cccc(C)c3)oc3ccc(-c4ccc5c(c4)OCO5)cc23)cc1	-3.1% (inactive)
FC(F)Oc1ccc(NC(=S)NCc2ccco2)cc1Cl	11.2% (inactive)
CC(NC(=O)C(C)(C)C)C(c1cccs1)N1CCN(Cc2ccccc2)CC1 (centres undefined)	1.72% (inactive)
Cc1[nH]c(C)c(S(=O)(=O)N2CCN(c3cccc(C(F)(F)F)c3)CC2)c1C(=O)N1CCCC1	-5.38% (inactive)
O=C(OCc1nnc(-c2ccccc2)o1)c1ccc2c(c1)C(=O)N(CCc1ccccc1)C2=O	-1.64% (inactive)
N=c1oc2ccccc2cc1C(=O)N/N=C/c1ccccc1	46.7% (active)
CCN(CC)C(=O)c1sc2nc(-c3ccccc3)ccc2c1N	63.5% (active)
O=C(NCCc1ccc2c(c1)OCCO2)c1cc2ccccc2o1	8.84% (inactive)
Cn1ccc(=NC=C(C#N)C#N)c2ccccc21	1.04% (inactive)
CC(=O)N1c2ccc(S(=O)(=O)N3CCCC(C(=O)Nc4cccc(Cl)c4)C3)cc2CC1C (centres undefined)	-3.38% (inactive)
COc1ccc(N2CCN(C(=O)c3ccccc3NC(=O)C3=C(C)OCCS3)CC2)cc1	-5.37% (inactive)
O=C(Nc1cccc(Br)c1)c1ccc2snnc2c1	26.9% (active)

Compound	max response
O=C(CC1SCCNC1=O)Nc1ccc(Cl)c(Cl)c1 (centres undefined)	17.5% (inactive)
CC(=O)OC(C(=O)NC1CCCCC1)c1ccccc1 (centres undefined)	-1.59% (inactive)
COc1ccc(C(=O)N2CCCN(C)CC2)c(OC)c1	-2.16% (inactive)
CCCc1nnc(NC(=O)c2cccs2)s1	12.8% (active)
Cc1ccc(NS(=O)(=O)c2c(C)[nH]c(=O)[nH]c2=O)cc1C	-1.76% (inactive)
COc1ccc(CCN2CC(C(=O)NCCN3CCNC3=O)CCC2=O)cc1 (centres undefined)	7.2% (inactive)
O=[N+]([O-])c1ccc2c(c1)C(O)n1nc(-c3ccccc3)nc1S2 (centres undefined)	-1.52% (inactive)
Cc1cccc(N2C(=O)SC(SC(=Nc3ccccc3)Nc3ccccc3)C2=O)c1 (centres undefined)	50% (active)
CCN(CC(=O)NC(=O)NCc1ccccc1)Cc1nc2ccccc2c(=O)[nH]1	-2.64% (inactive)
O=C(COc1ccc2ccc(=O)oc2c1)NCC(O)c1ccccc1 (centres undefined)	-10.7% (inactive)
O=C(CCc1nnc2ccc(NCCCN3CCCC3=O)nn12)NCc1ccccc1Cl	-2.54% (inactive)
Cc1cc(NC(=O)CCC2COc3ccccc3O2)no1 (centres undefined)	14.1% (active)
O=C(Nc1ccnc(-c2ccncc2)n1)c1cccs1	-2.6% (inactive)
C/C(=N\NC(=O)CNC(=O)C(c1ccccc1)c1ccccc1)c1ccc(C)cc1	-6.41% (inactive)
COc1ccccc1N(CC(=O)N/N=C(\C)c1ccccc1O)S(=O)(=O)c1ccc(C)cc1	-1.67% (inactive)
CCOc1ccccc1NC(=O)CCc1nnc2ccc(NCc3ccco3)nn12	2.03% (inactive)
Cn1c(=O)c2c(nc(NCCNC(=O)c3ccco3)n2Cc2ccccc2F)n(C)c1=O	-1.04% (inactive)
COc1ccc(-c2csc(N3CCN(Cc4ccc5c(c4)OCO5)CC3)n2)cc1	-4.44% (inactive)
CCSc1nnc(-c2cc3c(s2)-c2ccccc2CC3)o1	40.7% (active)
C=CCNC(=S)/N=c1/ccccn1Cc1ccccc1	1.08% (inactive)
O=C(C1CCCO1)N1CCN(C(=S)NC2CC2)CC1 (centres undefined)	-1.72% (inactive)
Cc1cc(C(F)F)n2nc(C(=O)Nc3ccc(S(=O)(=O)NC45CC6CC(CC(C6)C4)C5)cc3)nc2n1	-6.02% (inactive)
O=C(COc1ccc([N+](=O)[O-])cc1)Nc1cccc(C(=O)Nc2ccccc2C(=O)O)c1	-6.64% (inactive)
O=C(NCCO)C(=O)NCC(c1ccc2c(c1)OCO2)N1CCN(c2ccc(F)cc2)CC1 (centres undefined)	-1.46% (inactive)

Compound	max response
CC(C)(c1ccccc1)c1ccc(OCCN2CCCC2)cc1	2.15% (inactive)
Cc1cccc(C)c1NC(=O)C1(C)c2cccc[n+]2CC(=O)N1Cc1cccs1 (centres undefined)	-1.89% (inactive)
Cc1ccc(NC(=O)Nc2cc(-c3ccccc3)nn2C)cc1Cl	1.12% (inactive)
CN(c1cccc(NC(=O)Nc2ccc(Cl)cc2)c1)S(C)(=O)=O	36.6% (active)
O=C(Nc1ccccc1Cl)Nc1cccc2cccnc12	31.2% (active)
COc1cccc(NC(=O)C(Sc2nc3ccccc3c(=O)n2CC(C)C)c2ccccc2)c1 (centres undefined)	0.135% (inactive)
COc1cccc(CNC(=O)CN(C)S(=O)(=O)c2ccc3c(c2)c(=O)n(C)c(=O)n3C)c1	-2.54% (inactive)
Cn1c(=O)[nH]c(=O)c2c1nc(N1CCN(CCO)CC1)n2CCSc1nc2ccccc2s1	-5.89% (inactive)
CC1CCN(C(=S)c2cccc([N+](=O)[O-])c2)CC1	-0.525% (inactive)
COc1cc2c(cc1OC)C(C(=O)NCc1ccco1)C1c3ccccc3CCN1C2=O (centres undefined)	-2.13% (inactive)
C#CCOc1ccccc1/C=C1/C(=O)ON=C1C	7.98% (inactive)
COc1cccc(C(=O)NC(=O)Nc2nc(C)cc(C(F)(F)F)n2)c1	-1.67% (inactive)
CCCCc1ccc(NC(=S)N2CCCC(CO)C2)cc1 (centres undefined)	39.3% (active)
CCc1nc(N2CCN(C(C)=O)CC2)c2c3c(sc2n1)CCCC3	1.8% (inactive)
CC(=O)NC1=NN(C(C)=O)C(C)(c2ccc(Cl)s2)S1 (centres undefined)	-1.1% (inactive)
CC(=O)c1ccc(S(=O)(=O)N2CCC3(CC2)OCCO3)cc1	-6.29% (inactive)
O=S(=O)(c1ccc2c(c1)OCCCO2)N1CCN(S(=O)(=O)c2c(F)cccc2F)CC1	3.98% (inactive)
COc1ccc(S(=O)(=O)/N=C2\C=C(NS(=O)(=O)c3ccccc3)C(=O)c3ccccc32)cc1	13.7% (inactive)
CC(=O)c1sc(NC(=O)C2=NN(c3ccccc3)C(=O)CC2)nc1C	-0.878% (inactive)
Cc1ccc(C)c(NS(=O)(=O)c2c(C)[nH]c(C)c2C(=O)N2CCCCC2)c1	-4.94% (inactive)
NC(=O)c1ccc(Nc2ccc3nonc3c2[N+](=O)[O-])cc1	6% (inactive)
CCCC(=O)Nc1nc2ccc(NC(=O)c3cccnc3)cc2s1	9.53% (inactive)

— PubChem BioAssay AID2314 (National Center for Advancing Translational Sciences (NCATS), 2010)
